{
  "source": "PubChem BioAssay AID504652",
  "about": "(National Center for Advancing Translational Sciences (NCATS), 2011)",
  "note": "Values joined by “and” are separate entries in the source; they are usually repeats but may differ in a detail not shown here. Equal entries are not always repeated. Out of some 360,000 compounds screened, about 11,000 (3.1%) were called active. No stated cut-off is given here; in the data, active means activity change below about -30%; inactive means the rest. What follows is part of a selection rich in actives, with near analogues and random picks from the rest. Some compounds were tested as several samples or in several runs, with calls that do not always agree. On the % scale 0 is the no-effect control and ±100 the full control effect.",
  "data": [
    {"molecular_target": "D(1A) dopamine receptor (Homo sapiens) (UniProt P21728)", "sequence (P21728 whole entry, looked up)": "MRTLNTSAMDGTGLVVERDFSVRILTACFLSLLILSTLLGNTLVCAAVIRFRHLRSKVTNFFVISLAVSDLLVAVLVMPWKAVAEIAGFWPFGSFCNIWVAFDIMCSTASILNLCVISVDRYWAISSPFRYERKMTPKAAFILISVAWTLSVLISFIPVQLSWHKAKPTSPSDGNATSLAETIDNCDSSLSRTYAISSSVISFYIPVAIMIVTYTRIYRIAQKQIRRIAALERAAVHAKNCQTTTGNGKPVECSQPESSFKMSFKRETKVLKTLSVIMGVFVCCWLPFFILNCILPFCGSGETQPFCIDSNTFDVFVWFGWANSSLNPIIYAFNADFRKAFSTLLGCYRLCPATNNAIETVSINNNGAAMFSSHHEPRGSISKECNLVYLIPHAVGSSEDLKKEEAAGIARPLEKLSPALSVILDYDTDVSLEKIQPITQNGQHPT", "test": "Antagonist of Human D 1 Dopamine Receptor: qHTS", "conditions": "HEK293 TREx D1 cells, calcium flux, dopamine EC80; at 10 µM; stronger effect = lower value", "outline": "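Using tetracycline-induced force-coupled D1 Hek293 cells and a calcium dye, signals were followed for 180 s after compound, then for 180 s after EC80 dopamine, to detect inhibitors.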", "values": [
      {"compound": "O=S1(=O)CCC(NC(=S)SCc2ccccc2Br)C1", "note": "(stereo not drawn)", "activity change, negative = inhibition": "-63% (active)"},
      {"compound": "Cn1c(CN2CCOCC2)nc2cc(NC(=O)c3ccc(Cl)cc3)ccc21", "activity change, negative = inhibition": "-2.81% (inactive)"},
      {"compound": "CCC(C)NC(=O)c1ccc(N2CCC3(CC2)OCCO3)c([N+](=O)[O-])c1", "note": "(stereo not drawn)", "activity change, negative = inhibition": "-7.67% (inactive)"},
      {"compound": "Cc1cccc(-n2nc3c(c2NC(=O)c2cc4ccccc4o2)CS(=O)(=O)C3)c1", "activity change, negative = inhibition": "-49.1% (active)"},
      {"compound": "O=C(c1cc(-c2ccc(F)cc2)on1)N1CCN(c2ccc(F)cc2)CC1", "activity change, negative = inhibition": "6.41% (inactive) and -30% (active)"},
      {"compound": "Cc1ccc(Cl)cc1N1CCN(C(=O)C2CCC(CNS(=O)(=O)c3cccs3)CC2)CC1", "note": "(stereo not drawn)", "activity change, negative = inhibition": "4.96% (inactive)"},
      {"compound": "CCc1ccc(C(=O)COC(=O)c2ccco2)cc1", "activity change, negative = inhibition": "3.84% (inactive)"},
      {"compound": "Cc1ccc(Nc2ccc(C(N)=O)cc2[N+](=O)[O-])cc1", "activity change, negative = inhibition": "-47.2% (active)"},
      {"compound": "COc1ccc(N2CCN(c3nc(-c4ccccc4F)nc4ccccc34)CC2)cc1", "activity change, negative = inhibition": "-14.4% (inactive)"},
      {"compound": "COc1ccc(OCCn2cc(C(=O)C3CCCCC3)c3ccccc32)cc1", "activity change, negative = inhibition": "10.3% (inactive)"},
      {"compound": "COc1cc(C)ccc1OCCSc1nc2ccc(NC(=O)c3ccc(C)cc3)cc2s1", "activity change, negative = inhibition": "5.21% (inactive)"},
      {"compound": "Cc1cc(Cl)c(S(=O)(=O)N(C)C)cc1OCC(N)=O", "activity change, negative = inhibition": "5.54% (inactive)"},
      {"compound": "CC(=O)Nc1cccc(OCC(=O)/C=C2\\N(C)c3ccccc3C2(C)C)c1", "activity change, negative = inhibition": "-35.4% (active)"},
      {"compound": "Cc1ccc(Nc2ccc3cc(S(=O)(=O)N4CCCCC4)ccc3n2)cc1F", "activity change, negative = inhibition": "-15.5% (inactive)"},
      {"compound": "O=C(Cn1cnc2c(cnn2-c2ccccc2)c1=O)NCc1ccccc1", "activity change, negative = inhibition": "5.27% (inactive)"},
      {"compound": "CCN(CC(=O)NCc1cccs1)C(=O)c1ccc(OC)c(S(=O)(=O)N2CCOCC2)c1", "activity change, negative = inhibition": "2.75% (inactive)"},
      {"compound": "COc1ccc(S(=O)(=O)n2cnc3ccccc32)c(C)c1", "activity change, negative = inhibition": "-34% (active)"},
      {"compound": "CCCCC(=O)Nc1nc(C)c(-c2csc(Nc3ccc(Cl)cc3)n2)s1", "activity change, negative = inhibition": "103% (inactive)"},
      {"compound": "COc1ccc(N2CCN(CCCNC(=O)C3CCN(S(=O)(=O)N4CCOCC4)CC3)CC2)cc1", "activity change, negative = inhibition": "5.25% (inactive)"},
      {"compound": "CC1CCN(S(=O)(=O)c2ccc3c(ccn3CCC(=O)NCc3ccc(N(C)C)cc3)c2)CC1", "activity change, negative = inhibition": "-72.7% (active)"},
      {"compound": "O=C(NC1CCCCC1)c1ccc(Cn2c(SCc3ccccc3)nc3cccnc32)cc1", "activity change, negative = inhibition": "-1.21% (inactive)"},
      {"compound": "CCOc1ccc(N(CC(=O)NC2CCCCCC2)S(=O)(=O)c2c(C)[nH]c(=O)[nH]c2=O)cc1", "activity change, negative = inhibition": "7.77% (inactive)"},
      {"compound": "Cc1ccc(Nc2c(-c3ccc(N(C)C)cc3)nc3nc[nH]n23)cc1", "activity change, negative = inhibition": "1.41% (inactive)"},
      {"compound": "COc1ccc(-c2noc(CCC(=O)N(C)c3ccccc3C)n2)cc1", "activity change, negative = inhibition": "-13% (inactive)"},
      {"compound": "Cc1ccc(-c2nnc(SCC(=O)NCc3ccccc3)nc2-c2ccc(C)cc2)cc1", "activity change, negative = inhibition": "-16.8% (inactive)"},
      {"compound": "CC(C)NC(=O)/C(C#N)=C\\c1ccc(N(C)C)c(Br)c1", "activity change, negative = inhibition": "-4.83% (inactive)"},
      {"compound": "CCOC(=O)C1CCN(C(=O)CSc2c3c(nc4ccc(Cl)cc24)CCCC3)CC1", "activity change, negative = inhibition": "-13.5% (inactive)"},
      {"compound": "COc1cc(NC(=O)c2ccccc2NS(=O)(=O)c2ccc(Cl)s2)cc(OC)c1", "activity change, negative = inhibition": "-11.8% (inactive)"},
      {"compound": "COc1ccc2c(Sc3ccc(C)cc3)c(C(=O)NC(C)c3ccccc3)[nH]c2c1", "note": "(stereo not drawn)", "activity change, negative = inhibition": "-2.66% (inactive)"},
      {"compound": "CCc1ccc(S(=O)(=O)Nc2cc3c(C(=O)OCc4ccccc4)c(C)oc3c3ccccc23)cc1", "activity change, negative = inhibition": "7.58% (inactive)"},
      {"compound": "CN(Cc1ccccc1)CC(O)COc1ccc(CNCc2cc3ccccc3s2)cc1", "note": "(stereo not drawn)", "activity change, negative = inhibition": "-41.2% (active)"},
      {"compound": "CC(C)C[C@H](NC(=O)C1CC(=O)N(c2ccc3c(c2)OCCO3)C1)C(=O)NC1CCCC1", "note": "(stereo partly drawn)", "activity change, negative = inhibition": "-44.1% (active)"},
      {"compound": "O=C(c1ccc2c(c1)N(Cc1ccc(Cl)cc1)C(=O)c1ccccc1S2(=O)=O)N1CCCCC1", "activity change, negative = inhibition": "5.67% (inactive)"},
      {"compound": "CCN(CC)C(=O)CCC(=O)Nc1ccc(C(=O)OC)cc1", "activity change, negative = inhibition": "-2.84% (inactive)"},
      {"compound": "COc1ccc(C2N=C(N)N=C(N)N2c2ccccc2)cc1OC", "note": "(stereo not drawn)", "activity change, negative = inhibition": "-44.6% (active)"},
      {"compound": "CCn1cc(C(=O)OCC(=O)Nc2cc(C)cc(C)c2)c(=O)c2ccc(C)nc21", "activity change, negative = inhibition": "7.91% (inactive)"},
      {"compound": "Cc1noc(C)c1-c1ccc2ncnc(NCc3ccc(F)c(F)c3)c2c1", "activity change, negative = inhibition": "-25.4% (inactive)"},
      {"compound": "COc1ccc(C2NC(=O)N(C)C3=C2C(=O)N(c2ccc(C(=O)O)cc2)C3)cc1", "note": "(stereo not drawn)", "activity change, negative = inhibition": "-10.6% (inactive)"},
      {"compound": "Cc1nc(N2CCN(c3ccccn3)CC2)c2c(C)c(C(=O)Nc3ccc(F)cc3)sc2n1", "activity change, negative = inhibition": "1.11% (inactive)"},
      {"compound": "CN(C)CCCn1c(SCc2ccc(Cl)cc2)nnc1-c1ccncc1", "activity change, negative = inhibition": "10.2% (inactive)"},
      {"compound": "CCCCOC(=O)CSc1ncnc2sc3c(c12)CCC(C)C3", "note": "(stereo not drawn)", "activity change, negative = inhibition": "-2.54% (inactive)"},
      {"compound": "COC(=O)c1c(C)[nH]c(C(=O)NCCc2ccc(S(N)(=O)=O)cc2)c1C", "activity change, negative = inhibition": "2.29% (inactive)"},
      {"compound": "COc1ccc(-c2cc(C(=O)NCc3cc(OC)c(OC)c(OC)c3)[nH]n2)cc1", "activity change, negative = inhibition": "-10.2% (inactive)"}
    ]}
  ]
}
